# About 410 targets per protein were measured; listed, in parts, are those with the strongest signals and a random draw of the rest.
# Tests used:
# Test in all cases: glycan array binding signal (z-score within array); higher = stronger binding
# Conditions in all cases: glycan notation: IUPAC condensed, linker removed
# [1] = target: Fuc(a1-2)Gal(b1-3)GlcNAc(b1-2)Man(a1-3)[Fuc(a1-2)Gal(b1-3)GlcNAc(b1-2)Man(a1-6)]Man(b1-4)GlcNAc(b1-4)[Fuc(a1-6)]GlcNAc
# Summary of the method: (§1)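 Negative Z-scores can be read as non-binding. The Z-score is calculated within each array and then averaged across arrays of one protein sequence at different concentrations or buffers and across linkers. Arrays, 3228 in all, were curated from the Consortium for Functional Glycomics database and kept only where the protein sequence was available.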
# [2] = target: Fuc(a1-2)Gal(b1-4)Fuc(a1-3)]GlcNAc(b1-2)Man(a1-3)[Fuc(a1-2)Gal(b1-4)[Fuc(a1-3)]GlcNAc(b1-2)Man(a1-6)]Man(b1-4)GlcNAc(b1-4)GlcNAc
# Summary of the method: as §1
# [3] = target: Fuc(a1-2)Gal(b1-4)Glc6S
# Summary of the method: as §1
# [4] = target: Fuc(a1-2)Gal(b1-4)GlcNAc
# Summary of the method: as §1
# [5] = target: Fuc(a1-2)Gal(b1-4)GlcNAc(b1-2)Man(a1-3)[Fuc(a1-2)Gal(b1-4)GlcNAc(b1-2)Man(a1-6)]Man(b1-4)GlcNAc(b1-4)[Fuc(a1-6)]GlcNAc
# Summary of the method: as §1
# [6] = target: Fuc(a1-2)Gal(b1-4)GlcNAc(b1-6)GalNAc
# Summary of the method: as §1
# [7] = target: Fuc(a1-2)Gal(b1-4)[Fuc(a1-3)]GlcNAc(b1-3)GalNAc
# Summary of the method: as §1
# [8] = target: Fuc(a1-2)Gal3S(b1-4)GlcNAc
# Summary of the method: as §1
# [9] = target: Fuc(a1-2)[Gal(a1-3)]Gal(b1-3)GlcNAc(b1-3)GalNAc
# Summary of the method: as §1
# [10] = target: Fuc(a1-2)[Gal(a1-3)]Gal(b1-4)GlcNAc(b1-2)Man(a1-3)[Fuc(a1-2)[Gal(a1-3)]Gal(b1-4)GlcNAc(b1-2)Man(a1-6)]Man(b1-4)GlcNAc(b1-4)[Fuc(a1-6)]GlcNAc
# Summary of the method: as §1
# [11] = target: Fuc(a1-2)[GalNAc(a1-3)]Gal(b1-3)GlcNAc(b1-2)Man(a1-3)[Fuc(a1-2)[GalNAc(a1-3)]Gal(b1-3)GlcNAc(b1-2)Man(a1-6)]Man(b1-4)GlcNAc(b1-4)[Fuc(a1-6)]GlcNAc
# Summary of the method: as §1
# [12] = target: Fuc(a1-2)[GalNAc(a1-3)]Gal(b1-4)GlcNAc(b1-2)Man(a1-3)[Fuc(a1-2)[GalNAc(a1-3)]Gal(b1-4)GlcNAc(b1-2)Man(a1-6)]Man(b1-4)GlcNAc(b1-4)[Fuc(a1-6)]GlcNAc
# Summary of the method: as §1
# [13] = target: Fuc(a1-2)[GalNAc(a1-3)]Gal(b1-4)GlcNAc(b1-3)Gal(b1-4)GlcNAc(b1-3)Gal(b1-4)GlcNAc
# Summary of the method: as §1
# [14] = target: Fuc(a1-2)[GalNAc(a1-3)]Gal(b1-4)[Fuc(a1-3)]GlcNAc(b1-3)GalNAc
# Summary of the method: as §1
# [15] = target: Fuc(a1-3)[Gal(b1-4)]GlcNAc(b1-2)Man(a1-3)[Fuc(a1-3)[Gal(b1-4)]GlcNAc(b1-2)Man(a1-6)]Man(b1-4)GlcNAc(b1-4)GlcNAc
# Summary of the method: as §1
# [16] = target: Fuc(a1-3)[GalNAc(b1-4)]GlcNAc6S
# Summary of the method: as §1
# [17] = target: Gal(a1-2)Gal
# Summary of the method: as §1
# [18] = target: Gal(a1-3)Gal(b1-4)[Fuc(a1-3)]GlcNAc
# Summary of the method: as §1
# [19] = target: Gal(b1-3)Gal
# Summary of the method: as §1
# [20] = target: Gal(b1-3)GalNAc(b1-3)Gal
# Summary of the method: as §1
# [21] = target: Gal(b1-3)GalNAc(b1-3)Gal(a1-4)Gal(b1-4)Glc
# Summary of the method: as §1
# [22] = target: Gal(b1-3)GlcNAc(a1-3)Gal(b1-4)GlcNAc
# Summary of the method: as §1
# [23] = target: Gal(b1-3)GlcNAc(b1-3)Gal(b1-4)GlcNAc(b1-2)[Gal(b1-3)GlcNAc(b1-3)Gal(b1-4)GlcNAc(b1-6)]Man(a1-6)[Gal(b1-3)GlcNAc(b1-3)Gal(b1-4)GlcNAc(b1-2)Man(a1-3)]Man(b1-4)GlcNAc(b1-4)[Fuc(a1-6)]GlcNAc
# Summary of the method: as §1
# [24] = target: Gal(b1-3)[Fuc(a1-4)]GlcNAc(b1-6)GalNAc
# Summary of the method: as §1
# [25] = target: Gal(b1-3)[Neu5Ac(a2-6)]GlcNAc(b1-4)Gal(b1-4)Glc
# Summary of the method: as §1
# [26] = target: Gal(b1-4)Glc
# Summary of the method: as §1
binder,measurement,setting,value
Epa8 (Candida glabrata) (protein) MGSSHHHHHHSSGLVPRGSHMASSRALSDYPLGCSPLLGTKLTPGLSMELYEYPLDNHGIGPHCWDPAYLNPEYPRTGFESHKLIGTAQNVMSLNFEHRTQDCHVEFSNLPASFNFPDQITLTNFTMLLYGYFKPKESGRYRFHMEADDLLLMNLGAGNAFDCCAHEATRNNLGDYIAYDIWAGTRKDVEVFLEKEVFYPLRLFFNNRDGRAALDFSYYLNGATEPGTDIPELLFSLPDGESCPAYI,glycan array binding signal (z-score),[1],0.141
same,glycan array binding signal (z-score),[2],4.2
same,glycan array binding signal (z-score),[3],0.004
same,glycan array binding signal (z-score),[4],-0.45
same,glycan array binding signal (z-score),[5],-0.33
same,glycan array binding signal (z-score),[6],0.724
same,glycan array binding signal (z-score),[7],2.63
same,glycan array binding signal (z-score),[8],-0.437
same,glycan array binding signal (z-score),[9],0.166
same,glycan array binding signal (z-score),[10],0.03
same,glycan array binding signal (z-score),[11],0.09
same,glycan array binding signal (z-score),[12],0.443
same,glycan array binding signal (z-score),[13],0.493
same,glycan array binding signal (z-score),[14],3.16
same,glycan array binding signal (z-score),[15],-0.093
same,glycan array binding signal (z-score),[16],-0.401
same,glycan array binding signal (z-score),[17],-0.54
same,glycan array binding signal (z-score),[18],-0.506
same,glycan array binding signal (z-score),[19],0.171
same,glycan array binding signal (z-score),[20],-0.026
same,glycan array binding signal (z-score),[21],0.394
same,glycan array binding signal (z-score),[22],1.57
same,glycan array binding signal (z-score),[23],2.13
same,glycan array binding signal (z-score),[24],2.52
same,glycan array binding signal (z-score),[25],-0.392
same,glycan array binding signal (z-score),[26],-1.15

# Source: the supplement of paper PMC8728848
